Measurements as given in PubChem BioAssay.
Inconclusive results are not listed. The source made the active and inactive calls.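 The calls were made as follows, unless noted: active = GFP response above 150% of the DMSO control; inconclusive = fewer than 70 events counted in any yeast strain; inactive = the rest.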

What was measured:
[1] = yeast TOR pathway RPL19A-GFP modulators, primary screen, cell-based, S. cerevisiae, multiplex flow cytometry (AID 1862; in the data active = percent of DMSO control GFP below about 86%;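 also: lower values mimic rapamycin by blocking the RPL19A rise seen in DMSO cells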); conditions: S. cerevisiae RPL19A-GFP strain, flow cytometry fluorescence, 3 h; at 10 µM; stronger effect = lower value
[2] = modulators of MEP2-GFP levels in yeast, primary screen, S. cerevisiae, multiplex flow cytometry (AID 1867;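 active = GFP response, as percent of the DMSO control, above the screen-wide mean plus 3 SD, about 139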;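 also: median GFP channel fluorescence of barcode-gated MEP2-GFP cells measured by flow cytometry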); conditions: S. cerevisiae MEP2-GFP strain, 3 h, at 10 µM, stronger effect = higher value, 100% means same as DMSO wells
[3] = modulators of CIT2-GFP expression in yeast, primary screen, S. cerevisiae, GFP fusion, multiplex flow cytometry (AID 1870;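 active = percent response above a set limit, the screen-wide mean plus 3 SD, cut at about 130% in these data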;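 also: barcoded CIT2-GFP strain pooled with four other GFP strains with rapamycin as positive control; median GFP fluorescence per well over plate mean of DMSO wells so 100% = DMSO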); conditions: 3 h, at 10 µM, stronger effect = higher value
[4] = modulators of LAP4-GFP expression in yeast, primary screen, S. cerevisiae, multiplex flow cytometry (AID 1873;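 active = GFP signal, as percent of the solvent control, above the screen mean plus 3 SD, about 149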); conditions: 3 h, at 10 µM, stronger effect = higher value
[5] = modulators of AGP1-GFP expression in yeast TOR pathway, primary screen, cell-based, multiplex flow cytometry, S. cerevisiae (AID 1887;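 active = GFP signal above the screen-wide mean plus 3 SD, that is over about 124.5% of the solvent control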;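 also: AGP1-GFP fusion strain of S. cerevisiae within a five-strain barcoded multiplex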); conditions: 3 h, at 10 µM, stronger effect = higher value
[6] = RPL19A-GFP modulators, yeast TOR pathway, confirmation, cell-based, S. cerevisiae, flow cytometry, cherry picks, mother/daughter gates (AID 2270;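 active = GFP response below 50% of the DMSO control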); conditions: S. cerevisiae RPL19A-GFP strain, 3 h, at 10 µM, stronger effect = lower value, 100 = same GFP as DMSO wells
[7] = LAP4-GFP expression modulators in yeast, confirmation, cell-based, cherry picks, flow cytometry, mother/daughter gates (AID 2271);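 also: ratio of sample to DMSO plate mean so 100% equals DMSO level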; conditions: S. cerevisiae LAP4-GFP strain, 3 h, at 10 µM, stronger effect = higher value, 100 means same as DMSO control
[8] = modulators of MEP2-GFP levels in yeast, confirmation, S. cerevisiae, flow cytometry GFP, cherry picks (AID 2272;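 active = GFP response above 150% of the DMSO control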;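 also: ratio of well signal to plate DMSO mean so 100% equals DMSO level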); conditions: S. cerevisiae MEP2-GFP strain, 3 h, at 10 µM, stronger effect = higher value
[9] = modulators of CIT2-GFP expression in yeast, confirmation, S. cerevisiae, GFP fusion, cherry picks, mother/daughter gates (AID 2274;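 active = GFP response above 150% of the DMSO level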); conditions: S. cerevisiae CIT2-GFP strain, flow cytometry, 3 h, at 10 µM, stronger effect = higher value
[10] = inhibitors of CD8+ T cell-vesicle binding, pilot screen, LFA-1/ICAM-1 modulator project, MLPCN validation set, flow cytometry (AID 2523;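 active = response below a set limit, under 55% cells CD8-positive and vesicle-bound, and CD8 cells' 90th-percentile brightness under 279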;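 as to vesicle binding response: mean PE anti-B7-1 fluorescence of CD8+ cells relative to row control; 100% = QL9-loaded vesicles with DMSO vehicle in the same plate row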); conditions: 2C mouse CD8+ T cells, at 7 µM, stronger effect = lower value; double positive events: measured here: CD8+/vesicle+ event percentage
[11] = target: Integrin beta-1 (Homo sapiens) + Integrin alpha-4 (Homo sapiens) (UniProt P13612+P05556); assay: inhibition of HUTS-21 binding to VLA-4, pilot screen, VLA-4 allosteric modulator project, U937 cells, HUTS-21 mAb, flow cytometry, validation set (AID 2674;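 active = inhibition above 50%, about 3 SD of the validation set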;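 also: antibody binding induced by the VLA-4 ligand LDV present at three times its Kd; 0% = LDV ligand with antibody and no compound and 100% = antibody without LDV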); conditions: HUTS-21 LIBS mAb binding, at 6.7 µM, stronger effect = higher value, binding induced by LDV ligand
Chain of Integrin beta-1 (Homo sapiens) + Integrin alpha-4 (Homo sapiens) (P05556 whole entry, looked up): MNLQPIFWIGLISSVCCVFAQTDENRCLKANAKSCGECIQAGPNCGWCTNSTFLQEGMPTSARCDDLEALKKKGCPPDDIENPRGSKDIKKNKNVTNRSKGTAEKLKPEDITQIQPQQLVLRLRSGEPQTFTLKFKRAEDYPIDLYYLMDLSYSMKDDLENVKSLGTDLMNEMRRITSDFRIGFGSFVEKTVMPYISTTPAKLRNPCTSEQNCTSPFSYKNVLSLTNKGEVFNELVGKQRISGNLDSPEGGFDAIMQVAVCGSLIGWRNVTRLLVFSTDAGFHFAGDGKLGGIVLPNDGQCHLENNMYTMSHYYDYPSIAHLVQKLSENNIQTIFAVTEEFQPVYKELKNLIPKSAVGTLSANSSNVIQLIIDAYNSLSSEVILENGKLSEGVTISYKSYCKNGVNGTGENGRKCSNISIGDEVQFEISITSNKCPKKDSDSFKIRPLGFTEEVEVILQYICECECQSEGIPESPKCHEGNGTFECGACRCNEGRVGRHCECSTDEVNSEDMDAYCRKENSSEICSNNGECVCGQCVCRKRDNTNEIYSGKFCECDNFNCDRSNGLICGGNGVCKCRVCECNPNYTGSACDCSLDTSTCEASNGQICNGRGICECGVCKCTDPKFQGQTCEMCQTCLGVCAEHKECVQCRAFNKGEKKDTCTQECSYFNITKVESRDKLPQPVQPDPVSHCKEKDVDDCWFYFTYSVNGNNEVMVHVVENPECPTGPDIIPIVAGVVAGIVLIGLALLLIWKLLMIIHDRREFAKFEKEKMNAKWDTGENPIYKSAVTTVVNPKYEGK
Chain of Integrin beta-1 (Homo sapiens) + Integrin alpha-4 (Homo sapiens) (P13612 whole entry, looked up): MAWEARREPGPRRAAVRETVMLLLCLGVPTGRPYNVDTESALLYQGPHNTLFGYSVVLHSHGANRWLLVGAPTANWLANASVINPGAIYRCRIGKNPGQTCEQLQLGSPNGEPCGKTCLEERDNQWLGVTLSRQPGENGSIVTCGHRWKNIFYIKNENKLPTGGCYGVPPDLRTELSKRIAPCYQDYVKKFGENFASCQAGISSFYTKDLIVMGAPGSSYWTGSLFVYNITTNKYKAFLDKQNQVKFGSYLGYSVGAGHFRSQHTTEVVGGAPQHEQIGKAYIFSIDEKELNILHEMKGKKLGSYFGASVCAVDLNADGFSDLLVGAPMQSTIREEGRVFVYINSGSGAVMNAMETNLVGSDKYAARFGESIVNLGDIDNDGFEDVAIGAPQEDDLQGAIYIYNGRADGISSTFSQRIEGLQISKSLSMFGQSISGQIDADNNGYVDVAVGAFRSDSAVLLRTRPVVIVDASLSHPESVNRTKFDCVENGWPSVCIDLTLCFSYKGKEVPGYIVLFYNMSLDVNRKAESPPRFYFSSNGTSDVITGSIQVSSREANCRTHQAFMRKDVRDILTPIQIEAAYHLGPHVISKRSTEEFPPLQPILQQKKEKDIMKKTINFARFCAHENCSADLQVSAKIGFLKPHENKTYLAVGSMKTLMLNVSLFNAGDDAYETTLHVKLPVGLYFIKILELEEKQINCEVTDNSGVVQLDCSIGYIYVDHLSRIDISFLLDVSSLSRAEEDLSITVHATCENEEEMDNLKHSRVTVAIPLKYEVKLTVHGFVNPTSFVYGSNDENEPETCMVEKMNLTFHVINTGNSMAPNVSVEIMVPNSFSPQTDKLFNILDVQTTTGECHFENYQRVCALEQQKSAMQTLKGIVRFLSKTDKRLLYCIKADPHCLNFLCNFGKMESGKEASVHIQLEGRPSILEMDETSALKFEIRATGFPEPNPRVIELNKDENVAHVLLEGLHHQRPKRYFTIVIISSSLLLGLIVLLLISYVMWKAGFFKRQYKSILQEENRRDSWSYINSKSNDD

[12] = superoxide lowering in aged yeast cells, pilot screen, validation compound set (AID 2706;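 active = superoxide response below 65% of plate, a cut near 3 SD across the whole screen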;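 also: yeast exposed to compound for one week at 30 degrees C before staining; 100% = mean of all compound wells on the same plate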); conditions: S. cerevisiae aging, superoxide DHE fluorescence; at 10 µM; stronger effect = lower value
[13] = target: Beta-adrenergic receptor kinase 1 (Homo sapiens) (UniProt P25098); assay: GRK2 binders displacing RNA aptamer, biochemical, validation, human GRK2, bead flow cytometry (AID 488806;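 active = aptamer binding inhibition above 30%, about 3 SD of noise from non-fluorescent compounds; inactive = inhibition at or below 30%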); conditions: bead-bound GRK2, FAM-aptamer displacement, at 10 µM, stronger effect = higher value
Chain of Beta-adrenergic receptor kinase 1 (Homo sapiens) (P25098 whole entry, looked up): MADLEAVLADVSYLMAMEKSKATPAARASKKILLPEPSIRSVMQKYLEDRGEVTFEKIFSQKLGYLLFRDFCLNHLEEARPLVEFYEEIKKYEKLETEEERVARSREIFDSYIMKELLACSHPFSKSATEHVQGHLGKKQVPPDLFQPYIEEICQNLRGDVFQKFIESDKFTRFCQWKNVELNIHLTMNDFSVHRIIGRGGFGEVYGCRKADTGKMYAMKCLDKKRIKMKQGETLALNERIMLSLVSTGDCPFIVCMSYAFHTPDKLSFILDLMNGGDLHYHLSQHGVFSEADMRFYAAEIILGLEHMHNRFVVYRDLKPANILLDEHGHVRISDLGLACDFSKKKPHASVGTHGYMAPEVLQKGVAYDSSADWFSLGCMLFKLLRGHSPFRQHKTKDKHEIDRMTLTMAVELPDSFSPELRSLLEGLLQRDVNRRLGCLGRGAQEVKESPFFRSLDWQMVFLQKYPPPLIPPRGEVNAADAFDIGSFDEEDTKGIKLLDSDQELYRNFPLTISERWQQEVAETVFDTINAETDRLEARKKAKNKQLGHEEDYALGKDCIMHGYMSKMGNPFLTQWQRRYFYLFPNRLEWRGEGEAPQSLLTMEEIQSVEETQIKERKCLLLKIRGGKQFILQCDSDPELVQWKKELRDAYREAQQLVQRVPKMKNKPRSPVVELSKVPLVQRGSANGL

[14] = target: Beta-2 adrenergic receptor (Homo sapiens) (UniProt P07550); assay: beta2AR agonists driving receptor internalization, pilot screen, cell-based, FAP fluorogen, flow cytometry, validation set (AID 504459;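 active = percent response above 42, roughly 3 SD of non-fluorescent test compounds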;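 also: agonist-driven loss of surface beta2AR via internalization measured by FAP dye flow cytometry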); conditions: Am2.2-beta2AR cells, FAP surface receptor flow cytometry; at 10 µM; stronger effect = higher value
Chain of Beta-2 adrenergic receptor (Homo sapiens) (P07550 whole entry, looked up): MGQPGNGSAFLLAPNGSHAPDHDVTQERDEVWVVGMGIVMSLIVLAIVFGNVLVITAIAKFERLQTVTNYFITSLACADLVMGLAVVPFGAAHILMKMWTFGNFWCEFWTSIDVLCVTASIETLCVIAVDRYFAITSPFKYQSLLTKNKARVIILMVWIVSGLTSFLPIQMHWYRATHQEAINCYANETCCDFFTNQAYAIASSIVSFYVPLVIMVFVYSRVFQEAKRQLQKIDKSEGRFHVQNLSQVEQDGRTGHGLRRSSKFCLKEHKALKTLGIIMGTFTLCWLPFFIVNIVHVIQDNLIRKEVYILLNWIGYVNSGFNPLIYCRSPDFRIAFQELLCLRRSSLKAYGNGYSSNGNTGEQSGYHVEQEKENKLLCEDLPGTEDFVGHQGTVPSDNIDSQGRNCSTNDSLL

[15] = target: AP-2 complex subunit beta (Homo sapiens) (UniProt P63010); assay: inhibitors of arrestin peptide binding to AP2, pilot screen, biochemical, validation set, GST-AP2 beads, flow cytometry (AID 504541;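 active = inhibition above 54%, about 3 SD of non-fluorescent compounds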;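 also: AP2 carries R879A mutation and is captured from E. coli lysate; bead-bound FITC arrestin peptide fluorescence measuring arrestin peptide binding to AP2; 0% = DMSO wells and 100% = excess unlabeled arrestin peptide control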); conditions: FITC arrestin peptide, at 10 µM, stronger effect = higher value, AP2 beta2 appendage fragment, R879A mutant
Chain of AP-2 complex subunit beta (Homo sapiens) (P63010 whole entry, looked up, the tested form may be a part, one chain of several): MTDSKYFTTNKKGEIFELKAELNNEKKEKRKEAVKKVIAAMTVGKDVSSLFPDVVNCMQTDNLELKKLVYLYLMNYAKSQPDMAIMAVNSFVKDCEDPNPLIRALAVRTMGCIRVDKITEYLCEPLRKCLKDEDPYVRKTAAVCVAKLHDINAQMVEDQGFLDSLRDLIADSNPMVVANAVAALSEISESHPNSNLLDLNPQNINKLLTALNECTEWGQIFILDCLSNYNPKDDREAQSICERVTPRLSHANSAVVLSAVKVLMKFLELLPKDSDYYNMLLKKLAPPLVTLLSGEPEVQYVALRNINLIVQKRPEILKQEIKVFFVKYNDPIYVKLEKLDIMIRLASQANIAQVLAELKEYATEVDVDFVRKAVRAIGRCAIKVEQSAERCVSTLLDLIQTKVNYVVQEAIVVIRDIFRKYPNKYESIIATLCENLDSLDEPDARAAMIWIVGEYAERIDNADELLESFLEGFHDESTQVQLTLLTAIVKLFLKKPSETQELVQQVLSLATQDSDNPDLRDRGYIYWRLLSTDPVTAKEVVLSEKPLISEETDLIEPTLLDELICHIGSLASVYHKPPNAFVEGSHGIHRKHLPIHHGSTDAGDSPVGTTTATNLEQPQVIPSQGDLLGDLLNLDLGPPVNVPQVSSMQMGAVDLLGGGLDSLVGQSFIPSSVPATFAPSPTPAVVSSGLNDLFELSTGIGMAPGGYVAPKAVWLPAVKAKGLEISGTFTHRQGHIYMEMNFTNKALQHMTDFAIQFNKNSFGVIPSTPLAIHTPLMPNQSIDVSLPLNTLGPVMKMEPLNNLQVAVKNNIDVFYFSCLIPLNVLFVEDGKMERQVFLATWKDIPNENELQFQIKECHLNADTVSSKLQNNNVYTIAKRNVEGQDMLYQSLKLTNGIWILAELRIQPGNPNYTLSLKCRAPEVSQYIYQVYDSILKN

[16] = yeast V-ATPase proton transport modulators, S. cerevisiae, pHLuorin, HTS validation (AID 504600; in the data active = response above about 15%;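 also: plate controls were DMSO for no effect and reference compound for full effect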); conditions: S. cerevisiae pHLuorin cytosolic pH, at 10 µM, stronger effect = higher value
[17] = tested on: anti-desmoglein-3 scFv antibody binding to human DSG3; assay: inhibitors of anti-DSG3 scFv binding to DSG3, pilot screen, biochemical, validation compound set, bead-based, flow cytometry (AID 588368;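 active = binding below the plate cutoff, the plate median minus 3 SD, with a reading above zero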;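 also: signal is the median channel fluorescence of bead-bound GFP antibody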); conditions: Protein G beads, DSG3-Fc, scFv-GFP binding, at 10 µM, stronger effect = lower value
[18] = inhibitors of fungal efflux pumps CDR1, CDR2, MDR1, pilot screen, validation compound set, multiplex, phenotypic (AID 588506;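 active = efflux inhibition above 0.42, the validation set average plus 4 SD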;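 also: Nile Red retained in cells so higher fluorescence means more efflux inhibition; 0 = negative control wells and 1 = enniatin B 25 µM full block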); conditions: S. cerevisiae pump-expressing triplex, Nile Red efflux flow cytometry; at 10 µM; stronger effect = higher value; the pumps come from Candida albicans
[19] = target: ATP-binding cassette sub-family B member 6 (Homo sapiens) (UniProt Q9NP58); assay: ABCB6 transporter inhibitors, pilot screen, K562-ABCB6 cells, flow cytometry, validation set (AID 588550;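 active = inhibition above the screen-wide mean plus 3 SD, about 51%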;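 also: 0% = DMSO wells and 100% = benzethonium chloride 70 µM positive control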); conditions: K562-ABCB6 porphyrin accumulation, 1 h, at 10 µM, stronger effect = higher value
Chain of ATP-binding cassette sub-family B member 6 (Homo sapiens) (Q9NP58 whole entry, looked up): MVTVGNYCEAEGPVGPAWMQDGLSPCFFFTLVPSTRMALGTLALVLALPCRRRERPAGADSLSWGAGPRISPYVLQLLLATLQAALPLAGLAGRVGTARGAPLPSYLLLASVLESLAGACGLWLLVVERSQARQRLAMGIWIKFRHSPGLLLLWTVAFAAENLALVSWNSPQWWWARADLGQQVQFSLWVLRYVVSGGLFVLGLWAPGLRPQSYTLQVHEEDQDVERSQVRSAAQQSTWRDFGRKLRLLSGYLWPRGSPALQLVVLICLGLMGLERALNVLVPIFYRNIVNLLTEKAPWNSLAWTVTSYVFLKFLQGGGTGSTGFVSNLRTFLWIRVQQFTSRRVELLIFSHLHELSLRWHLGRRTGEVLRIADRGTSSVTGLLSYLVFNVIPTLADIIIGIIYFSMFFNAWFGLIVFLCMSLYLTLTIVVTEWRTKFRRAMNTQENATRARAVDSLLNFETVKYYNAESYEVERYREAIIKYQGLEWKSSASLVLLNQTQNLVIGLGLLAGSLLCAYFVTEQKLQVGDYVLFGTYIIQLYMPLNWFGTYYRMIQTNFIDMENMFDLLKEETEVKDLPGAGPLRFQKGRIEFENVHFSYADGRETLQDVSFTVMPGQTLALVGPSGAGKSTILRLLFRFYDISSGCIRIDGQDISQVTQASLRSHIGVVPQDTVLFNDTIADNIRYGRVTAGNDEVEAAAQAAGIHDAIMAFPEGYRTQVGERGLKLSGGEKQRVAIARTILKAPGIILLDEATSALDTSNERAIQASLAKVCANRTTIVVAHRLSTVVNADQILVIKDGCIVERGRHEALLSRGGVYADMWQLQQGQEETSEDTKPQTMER

[20] = promoters of myeloid differentiation in arrested cells, primary screen, cell-based, GFP/MAC1 double positive, flow cytometry, validation set (AID 588685;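 active = differentiation response of at least 50%, scaled between solvent and reference control, from cells with both markers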;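 also: compound exposure lasts four days before antibody staining and flow analysis; 0% = DMSO wells and 100% = 5 µM fulvestrant positive control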); conditions: ER-HoxA9 marrow cells, stronger effect = higher value, normalized: vehicle 0, fulvestrant 100
[21] = measured here: daughter cell gate
[22] = measured here: mother cell gate
[23] = measured here: daughter cell gate response
[24] = measured here: mother cell gate response

O=C(O)Cc1ccc(-c2ccccc2)cc1
inactive: percent of DMSO control GFP [1] 89.4% | GFP response vs DMSO [2] 96.3% | percent response of DMSO control [3] 65.4% | GFP response, % of DMSO [5] 76.9% | GFP response vs DMSO [6] 96.5% | GFP response relative to DMSO [7] 115% | GFP response vs DMSO [8] 102% | GFP response, % of DMSO [9] 102% | vesicle binding response [10] 5570% | inhibition [11] 2.3% | superoxide response (% of plate) [12] 118% | aptamer binding inhibition [13] 3% | response [14] 2.38% | inhibition [15] 22.4% | response [16] -1.1% | binding (% of control) [17] 99.5% | efflux inhibition (fraction of control) [18] -0.42 | inhibition [19] 8% | differentiation response [20] -24.8%
114%: GFP response relative to DMSO [7, 24]
65.8%: double positive events [10]
91.5%: GFP response, % of DMSO [9, 21]
active: GFP response vs DMSO [4] 196%
95.9%: GFP response vs DMSO [6, 22]
93.3%: GFP response vs DMSO [6, 21]
116%: GFP response relative to DMSO [7, 23]
103%: GFP response, % of DMSO [9, 22]

CC(=O)O[C@]1(C(C)=O)CC[C@H]2[C@@H]3C[C@H](C)C4=CC(=O)CC[C@]4(C)[C@H]3CC[C@@]21C
101%: GFP response, % of DMSO [9, 22]
97.9%: GFP response relative to DMSO [7, 23]
97.2%: GFP response vs DMSO [6, 22]
102%: GFP response, % of DMSO [9, 21]
63.9%: double positive events [10]
98.5%: GFP response relative to DMSO [7, 24]
inactive: percent of DMSO control GFP [1] 98.4% | GFP response vs DMSO [2] 106% | percent response of DMSO control [3] 90.8% | GFP response vs DMSO [4] 84.8% | GFP response, % of DMSO [5] 95.7% | GFP response vs DMSO [6] 94.3% | GFP response relative to DMSO [7] 98.8% | GFP response vs DMSO [8] 93.3% | GFP response, % of DMSO [9] 101% | vesicle binding response [10] 241% | inhibition [11] -3.57% | aptamer binding inhibition [13] -1% | response [14] 3.07% | inhibition [15] -9.79% | response [16] -0.42% | binding (% of control) [17] 100% | efflux inhibition (fraction of control) [18] 0.08 | inhibition [19] 20% | differentiation response [20] 10%
95.7%: GFP response vs DMSO [6, 21]

CC(=O)[C@@]1(O)CC[C@H]2[C@@H]3C[C@H](C)C4=CC(=O)CC[C@]4(C)[C@H]3CC[C@@]21C
72%: double positive events [10]
95.1%: GFP response vs DMSO [6, 22]
inactive: percent of DMSO control GFP [1] 90.2% | GFP response vs DMSO [2] 114% | percent response of DMSO control [3] 96.6% | GFP response vs DMSO [4] 78.1% | GFP response, % of DMSO [5] 96.6% | GFP response vs DMSO [6] 94.8% | GFP response relative to DMSO [7] 94.1% | GFP response vs DMSO [8] 92% | GFP response, % of DMSO [9] 98.3% | vesicle binding response [10] 363% | inhibition [11] 11.3% | superoxide response (% of plate) [12] 97% | aptamer binding inhibition [13] 4% | response [14] 4.79% | inhibition [15] -6.18% | response [16] 1.54% | binding (% of control) [17] 102% | efflux inhibition (fraction of control) [18] -0.46 | inhibition [19] 13% | differentiation response [20] -9.01%
96.1%: GFP response vs DMSO [6, 21] | GFP response, % of DMSO [9, 22]
92.8%: GFP response relative to DMSO [7, 23]
92.9%: GFP response relative to DMSO [7, 24]
101%: GFP response, % of DMSO [9, 21]
